Test results taken from PubChem BioAssay (NCATS).
Records with an inconclusive call do not appear. Where a call stands in place of a potency, no number is given. Unmarked numbers belong to inactive results. Calls of active or inactive are those of the source. Calls follow the shape of the dose curve; as a rule, active = well fitted inhibition curve with a large enough effect; inconclusive = small, poorly fitted or top-dose-only effect; inactive = flat fitted curve, though single readings scatter. Where a SMILES comes first, the peptide text is derived from it. [ ]: non-standard residue; d: D form. ξ: configuration not given here. ξLac(3-iPr) = CC(C)CC(O)C(=O)O; NMeV = CN[CH](C(=O)O)C(C)C; βAla = NCCC(=O)O
Potency is read from the fitted curve at half-maximal effect.

Assay: P-glycoprotein substrates identified in KB-8-5-11 adenocarcinoma cell line, qHTS therapeutic library screen (AID 1346987); also: nearly all actives have a fitted effect of over 65% in size
Conditions: KB-8-5-11 (P-gp overexpressing) viability, CellTiter-Glo, 72 h; series mostly up to 44.5 µM
Method in brief: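 P-gp-mediated resistance screen: KB-8-5-11 cells treated 72 h with compounds in dose-response. CellTiter-Glo viability.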
In the case of `CC1CCCCN1S(=O)(=O)c1ccc(N2CCCC2=O)cc1` (centres undefined), the Potency is reported as “inactive”. For `CC(C)C(N)C(=O)OCCOCn1cnc2c(=O)[nH]c(N)nc21` (centres undefined), the Potency was “inactive”. In the case of `C=C1CCC2C(C)(C(=O)OC)CCCC2(C)C1CCC(C)CC(=O)O` (centres undefined), the Potency is reported as “inactive”. For `COC(=O)CC(C)(O)CC(=O)OCc1ccc(O[C@@H]2O[C@H](CO)[C@@H](O)[C@H](O)[C@H]2O)cc1` (some centres undefined), the Potency was “inactive”. With `O=C(CSc1nc2c(c(=O)n1-c1ccccc1)SCC2)Nc1ccc(-c2ccccc2)cn1` the Potency was 0.082 µM (active). In the case of `CC[C@]12C=CCN3CC[C@@]4(c5cc([C@@]6(C(=O)OC)C[C@H]7C[C@@H](C(C)(F)F)CN(Cc8c6[nH]c6ccccc86)C7)c(OC)cc5N(C)[C@H]4[C@@](O)(C(=O)OC)[C@@H]1OC(C)=O)[C@@H]32`, the Potency is reported as 5.44 µM (active). In the case of `Cc1cccc(-c2[nH]c(Cc3cccc(C(N)=O)c3)nc2-c2ccc3nccnc3c2)n1`, the Potency is reported as “inactive”. With `O=C(OC1C=C(CO)C2C(OC3OC(CO)C(O)C(O)C3O)OC=CC12)c1ccc(O)cc1` (centres undefined) the Potency was “inactive”. With `O=C(N/N=C/c1ccc(O)c(O)c1)c1cc2ccccc2cc1O` the Potency was “inactive”. For `O=C(/C=C\c1ccc(O)cc1)N[C@@H](Cc1ccc(O)cc1)C(=O)O`, the Potency was “inactive”. With `CN1CCc2nc(C(=O)N[C@@H]3C[C@@H](C(=O)N(C)C)CC[C@@H]3NC(=O)C(=O)Nc3ccc(Cl)cn3)sc2C1` the Potency was “inactive”. In the case of `CC(C)CC1OC(=O)C2CCCN2C(=O)CCNC(=O)C(Cc2ccccc2)NC(=O)C(C(C)C)N(C)C(=O)C(C(C)C)N(C)C1=O` (centres undefined) (cyclo([ξLac(3-iPr)][NMeV][NMeV]F[βAla]P); configuration not given here), the Potency is reported as “inactive”. In the case of `COC(=O)C1(C)c2[nH]c3ccccc3c2CCN1C(=O)CCl` (centres undefined), the Potency is reported as 10.3 µM (active). With `C[C@@H]1CC[C@]2(C(=O)O[C@@H]3O[C@H](CO)[C@@H](O)[C@H](O)[C@H]3O)CC[C@]3(C)C(=CCC4[C@@]5(C)C[C@@H](O)[C@H](O)[C@](C)(C(=O)O)C5CC[C@]43C)[C@@H]2[C@]1(C)O` (some centres undefined) the Potency was “inactive”. With `C=C1C[C@]23C[C@H]1[C@@H](O)C[C@H]2[C@@]12C=C[C@H](O)[C@@](C)(C(=O)O1)[C@H]2[C@@H]3C(=O)O` the Potency was “inactive”. With `C[C@@H]1O[C@@H](O[C@H]2[C@H](O)[C@@H](C(=O)O)O[C@@H](O[C@H]3CC[C@@]4(C)C(CC[C@]5(C)C4CC=C4C6CC(C)(C)CC[C@]6(C(=O)O)CC[C@]45C)C3(C)C)[C@@H]2O[C@@H]2OC[C@@H](O)[C@H](O)[C@H]2O)[C@H](O)[C@H](O)[C@H]1O` (some centres undefined) the outcome was “inactive [at 9.29 µM]”. For `O=C(O)CC(=O)OC[C@H]1O[C@@H](Oc2ccc3c(c2)OC[C@H]2c4cc5c(cc4O[C@@H]32)OCO5)[C@H](O)[C@@H](O)[C@@H]1O`, the Potency was “inactive”. With `C=C1CC[C@H]2[C@@](C)(CCC(O)[C@@]2(C)CO)[C@@H]1CCC1=CCOC1=O` (some centres undefined) the Potency was “inactive”. With `COC(=O)[C@@H](O)[C@H]1[C@@]2(C)CC3(O)[C@@H](C(=O)[C@H]2O)[C@]24O[C@]25CC(=O)O[C@@H](c2ccoc2)[C@]5(C)CCC4[C@]13C` (some centres undefined) the Potency was “inactive”. With `COC(=O)CCC(=O)OC[C@]1(C)CCC[C@@]2(C)C3CC[C@]4(C)C=CC3(CCC12)C4` (some centres undefined) the Potency was “inactive”. For `C[C@@H]1C[C@@H]([C@@H](O)C(C)(C)O)O[C@H]2C[C@@]3(C)C(=C12)C[C@H](O)[C@H]1[C@@]2(C)CCC(=O)C(C)(C)C2CC[C@@]13C` (some centres undefined), the Potency was “inactive”. For `C=C1C(OC(=O)/C(C)=C\C)[C@@]23CCC4[C@@](C)(CCC[C@@]4(C)C(=O)O)C2CC[C@H]1C3OC(C)=O` (some centres undefined), the Potency was “inactive”. In the case of `C=CC(C)(O)C(O)CC1C(C)(O)C(O)C(O)C2C(C)(C)CCCC21C` (centres undefined), the Potency is reported as “inactive”. For `C=C1CCC2C(C(C)(C)O)CCC2(C)CC(O)C(=C)CCC1O` (centres undefined), the Potency was “inactive”. With `CO[C@H]1C[C@@H]2CC[C@@H](C)[C@@](O)(O2)C(=O)C(=O)N2CCCC[C@H]2C(=O)O[C@H]([C@H](C)C[C@H]2CC[C@@H](OP(C)(C)=O)[C@H](OC)C2)CC(=O)[C@H](C)/C=C(\C)[C@@H](O)[C@@H](OC)C(=O)[C@H](C)C[C@H](C)/C=C/C=C/C=C/1C` the Potency was “inactive”. In the case of `Cc1cc(C)c(Nc2ccnc(Nc3ccc(C#N)cc3)n2)c(C)c1`, the Potency is reported as 9.2 µM (active). With `COc1cc2nc(N3CCC(N4CCCCC4)CC3)nc(NC3CCCCCC3)c2cc1OC` the Potency was 5.17 µM (active). In the case of `O=C(/C=C/c1cccc(S(=O)(=O)Nc2ccccc2)c1)NO`, the Potency is reported as 2.82 µM (active). With `Cc1cc(O)c(-c2ccc([C@@H](C)CN(C)C)cc2)c2c1[nH]c(=O)c1sccc12` the Potency was 0.082 µM (active). With `Cc1ccccc1NC(=O)Nc1ccc(CC(=O)N(C)[C@@H](CC(C)C)C(=O)NCC[C@H](NC(=O)[C@@H]2CCCN2S(=O)(=O)c2cc(Cl)cc(Cl)c2)C(=O)O)cc1` the Potency was “inactive”. With `NC(=O)Nc1cc(-c2cccc(F)c2)sc1C(=O)NC1CCCNC1` (centres undefined) the Potency was 8.2 µM (active). For `NC(=O)[C@H](O[C@@H]1O[C@H](CO)[C@@H](O)[C@H](O)[C@H]1O)c1ccccc1`, the Potency was “inactive”. For `C/C=C(/COC(=O)/C(C)=C/C)C(=O)OC(CC)c1ccc(OC)c(OC)c1` (centres undefined), the Potency was “inactive”. In the case of `C=CC(C)(O)CC/C=C(\C)C(=O)OC1C(O)C(CO)OC(OC(=O)C23CCC(C)(C)CC2C2=CCC4C5(C)CCC(OC6OC(COC7OCC(OC(C)=O)C(O)C7OC7OC(COC(C)=O)C(O)C(O)C7O)C(O)C(O)C6O)C(C)(C)C5CCC4(C)C2(C)C(O)C3O)C1OC1OCC(OC2OCC(O)C(OC3OCC(O)C(O)C3O)C2O)C(O)C1O` (centres undefined), the activity change, negative = cytotoxicity is reported as 9.63% [at 5.11 µM]. In the case of `Cc1ccc(NC(=O)Nc2cc(C(F)(F)F)ccc2F)cc1Nc1ccc2c(c1)NC(=O)/C2=C\c1ccc[nH]1`, the Potency is reported as 13 µM (active). For `CC[C@H](NC(=O)[C@H](CS(=O)(=O)CC1CC1)N[C@@H](c1ccc(F)cc1)C(F)(F)F)C(=O)C(=O)NC1CC1`, the Potency was “inactive”. With `CNS(=O)(=O)CC1CCC(N(C)c2ncnc3[nH]ccc23)CC1` (centres undefined) the Potency was “inactive”. For `CCN(CC)Cc1ccc(C(=O)N(CCc2ccccc2OC)[C@@H]2CCNC2)cc1`, the Potency was “inactive”. For `CC(C)CC1NC(=O)C2CC3(O)c4ccccc4NC3N2C1=O` (centres undefined), the Potency was “inactive”.
